Sampled rows, rich in hits. Any-hit rate of the full collection: about 12%.
NS1 inh: qHTS Assay for Inhibitors of Influenza NS1 Protein Function; Potency, µM (top dose mostly 46.1 µM), without a hit: top-dose activity, positive = more growth; 270,000 compounds, 0.4% hits; AID 2326, 2010; further: potency means the concentration at half of the fitted maximal effect; actives are rising curves; nearly all actives have a fitted effect of over 50% in size
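Growth recovery, yeast-based: influenza A NS1 expressed in S. cerevisiae causes slow growth, and suppressors are detected by OD600. The parent strain without NS1 is used as positive control.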
Shiga toxin inh: A qHTS for Small Molecule Inhibitors of Shiga Toxin; Vero cells, Shiga toxin protein synthesis inhibition reporter; AID 2315, 2010; inhibition, % at 38.7 µM; 290,000 compounds, 9.2% hits; in the data active means inhibition mostly above about 28%, no sharp cut-off; inactive means mostly below about 43%; further: 0% is about no effect
Cycloheximide cs: Cycloheximide Counterscreen for Small Molecule Inhibitors of Shiga Toxin; 300,000 compounds, 12% hits; cell reporter, cycloheximide protein synthesis inhibition counterscreen; AID 2314, 2010; max response, %; in the data active means max response mostly above about 13%, no sharp cut-off; inactive means mostly below about 14%; further: read at 38.3 µM for the half of the compounds with a filed dose; 0% is about no effect
SARS PLpro yeast: qHTS of Yeast-based Assay for SARS-CoV PLP; S. cerevisiae expressing SARS-CoV PLpro, growth rescue; Potency, µM (top dose mostly 32.9 µM), inactives show at the highest dose activity, positive = growth rescue, actives largely listed as activators; 330,000 compounds, 0.19% hits; further: potency means the concentration at half of the fitted maximal effect; 0% is about no effect; nearly all actives have a fitted effect of over 55% in size
* hit, by the source's call; ? = inconclusive; . = not tested or not shown; + = active, no number; [ ] = remark or other dose. Unless noted, the call rests on the fitted dose curve.

SMILES | NS1 inh | Shiga toxin inh | Cycloheximide cs | SARS PLpro yeast
CCn1ncc(Br)c1C(=O)Nc1ncc(C)s1 | . | 68.9* | 26.8 | -0.2%
Cc1cc(C(=O)NCc2cccs2)c(C)o1 | -5.9% | -12.4 | -0.6 | -2.6%
COc1ccc(OCC(=O)Nc2cc3oc4ccccc4c3cc2OC)cc1 | ? | -11.3 | -1.5 | 17.6%
COc1ccc(-c2noc(CN3CCN(C(=O)c4cccs4)CC3)n2)c(OC)c1OC | -2.2% | -16.4 | 6.8 | -2.6%
CC(C)Cn1c(/C=N/Nc2nc3ccccc3[nH]2)nc2ccccc21 | -21.6% | 12.2 | 6.9 | -87.7%
CCOC(=O)c1sc2nc3n(c(=O)c2c1C)CCCCC3 | -27.7% | 103.1* | 46.8* | 4.1%
CSc1cccc(NC(=O)c2sc3nc4n(c(=O)c3c2C)CCC4)c1 | -19.1% | 50.1* | 16.8* | 7.0%
N#CCSc1nc2ccccc2c(=O)n1CC1CCCC1 | 1.3% | -13.1 | 9.0 | -1.1%
COc1ccc(-c2cc(=O)c3cc(OC)ccc3[nH]2)cc1 | -2.7% | 93.9* | 61.5* | -2.9%
Cc1cc(C(=O)Nc2ccccc2)c2ccccc2n1 | 11.3% | -13.6 | -2.8 | 3.1%
Cc1c(NC(=O)C(C)OC(=O)/C=C/c2ccccc2)c(=O)n(-c2ccccc2)n1C (centres undefined) | ? | -30.6 | -6.0 | 0.2%
CCOC(=O)Cc1csc(NC(=O)c2cccc(OC)c2)n1 | -7.1% | 20.1 | 11.9* | -2.9%
NC(=O)CC(NC(=O)c1ccccc1)c1ccc(NCc2ccccc2)c([N+](=O)[O-])c1 (centres undefined) | 63.9% | 7.3 | 8.6 | 0.2%
Cc1c(NC(=O)C(C)OC(=O)/C=C/c2ccc3c(c2)OCO3)c(=O)n(-c2ccccc2)n1C (centres undefined) | . | 88.7* | 37.4* | 4.1%
CN(CC1COc2ccccc2O1)C(=O)c1cc(COc2c(F)cccc2F)on1 (centres undefined) | -16.9% | 13.2 | 5.8 | -10.1%
O=C(Cn1cccc1C(=O)c1ccccc1)NCc1cccc(Cl)c1 | . | 53.5* | 32.5* | 0.3%
O=C(N=Nc1c(O)n(Cc2ccccc2)c2ccccc12)c1cc2ccccc2cc1O | 7.1% | 21.6 | 16.1* | 3.4%
CC(=O)N1CCN(S(=O)(=O)c2ccc3c(c2)CCC(=O)N3)CC1 | . | . | . | 14.1%
Cc1ccc(-c2[nH]ncc2C(=O)c2ccccc2C)c(O)c1 | -12.3% | 1.0 | 13.0 | -0.3%
COCC1CCN(C(=O)c2cc(COc3ccc(F)cc3F)on2)C1 (centres undefined) | -25.8% | 39.4 | 19.5* | -8.4%
O=C(COc1ccc(Cl)cc1)c1ccc(O)cc1O | -96.0% | 68.6* | 24.7* | -3.4%
CC(=O)NS(=O)(=O)c1ccc(NC(=S)NC(=O)Cc2ccccc2)cc1 | 3.1% | -3.4 | 1.5 | -0.4%
O=C(Cc1ccc(Cl)cc1)Nc1ncc([N+](=O)[O-])s1 | . | 67.4* | 43.2* | -2.6%
CC(=O)Nc1ccc(NC(=O)C(C)OC(=O)/C=C/c2ccc3c(c2)OCO3)cc1 (centres undefined) | . | . | . | -1.1%
CC(=O)c1c(C)[nH]c(C(=O)NCc2ccco2)c1C | 3.3% | 5.6 | 7.8 | 3.5%
SMILES | NS1 inh | Shiga toxin inh | Cycloheximide cs | SARS PLpro yeast
O=C(OCc1nc2ccccc2s1)c1ccc(Br)s1 | -38.5% | 28.9 | 24.6* | -7.1%
CCOC(=O)CSc1nc2cc3c(cc2cc1C)OCO3 | 3.8% | 4.5 | -2.2 | 1.6%
COc1ccc(-c2noc(N3CCCC(C(=O)Nc4ccc(C(C)=O)cc4)C3)n2)cc1 (centres undefined) | -1.3% | 30.9 | 27.7* | -1.1%
NC(=O)C1CCCN(CC(=O)Nc2cc(S(=O)(=O)N3CCOCC3)ccc2N2CCCC2)C1 (centres undefined) | . | . | . | 1.6%[6.58 µM]
O=C(NCCCSc1ccccc1)c1ccc(=O)[nH]c1 | 6.9% | -15.3 | 7.5 | -0.2%
COc1cc(/C=N/Nc2nc(N3CCCCC3)nc(N3CCCCC3)n2)ccc1OC(=O)c1ccco1 | 5.6% | -6.4 | -2.5 | -2.8%
CCOC(=O)c1sc(NC(=O)c2ccccc2OC)nc1C | 0.4% | 69.0* | 23.9* | -4.6%
O=C(c1cc(-c2ccccc2)nc2ccccc12)N1CCCc2ccccc21 | 1.3% | -5.8 | 13.3 | -37.9%
CCC(C(=O)N1CCN(c2ncccn2)CC1)c1ccccc1 (centres undefined) | 1.6% | 14.7 | 26.1* | -4.3%
Cc1cccc(C(C)C)c1NS(=O)(=O)c1cn(C)nc1C | 3.6% | -6.9 | -3.2 | 8.4%
Nc1ccc2nc(SCc3ccc([N+](=O)[O-])cc3)sc2c1 | 1.1% | 44.6 | 27.9* | -6.0%
CCN1CCN(c2ccc(NC(=O)c3ccc(Br)o3)cc2)CC1 | 0.9% | 111.0* | 42.8* | -0.2%
Cc1cc(C)c(-c2cc(C(=O)Nc3cc(C)ccc3C)[nH]n2)c(O)c1 | 6.2% | -3.3 | -5.7 | 0.8%
Cc1ccc(S(=O)(=O)NCCC(=O)Nc2cccc(S(=O)(=O)N3CCCC3)c2)cc1C | . | . | . | -0.6%
Cc1ccccc1Nc1nc(N)nc(CN(C)c2ccccc2)n1 | 7.3% | 49.2 | 17.5 | -1.2%
COc1ccc(Cl)cc1C(=O)NNC(=O)c1cccs1 | . | . | . | 4.6%
O=C(N=Nc1c(O)n(Cc2ccccc2)c2ccccc12)c1ccc(O)cc1 | 24.6% | 59.6* | 64.4* | -21.5%
Fc1ccc(CSc2nnc(-c3ccccn3)o2)cc1 | -13.4% | 41.0* | 27.7* | -6.8%
CN(C)c1ccc(CCN2CCOCC2)cc1 | . | . | . | 2.5%
COc1cccc(NC(=O)C(=O)NCCc2ccc(F)cc2)c1 | -3.6% | 90.7* | 40.9* | -0.2%
COCCn1c(=O)c2c(nc3n2CC(C)CN3Cc2ccccc2)n(C)c1=O (centres undefined) | -12.6% | 19.9 | -5.5 | 10.4%
Cc1noc(C)c1COc1ccc(C(=O)NNC(=O)c2ccccc2F)cc1 | . | . | . | -0.2%
O=C(/C=C/N1CCOCC1)c1ccc(-c2ccccc2)cc1 | -44.1% | 49.5 | 42.1* | -15.9%
CCn1c(CCCc2nc3c([nH]2)c(=O)n(C)c(=O)n3C)nc2c1c(=O)n(C)c(=O)n2C | -5.3% | . | . | .
Cc1ccc(-c2cc(-c3nnc(SCC(=O)NCC(C)C)n3N)c3ccccc3n2)cc1 | 11.6% | 28.7 | 35.7* | 5.0%
SMILES | NS1 inh | Shiga toxin inh | Cycloheximide cs | SARS PLpro yeast
O=C(/C(=C(\[O-])c1ccccc1)[n+]1ccc2ccccc2c1)c1ccc([N+](=O)[O-])cc1 | ? | 8.5 | 9.7 | 8.9%
C/C(=N\NC(=O)c1c(Cl)c(C)nn1C)c1ccc(NC(=O)c2ccncc2)cc1 | -8.2% | 26.2 | 12.5* | 11.0%
CCOc1ccccc1OCC(=O)Oc1ccc(C)c(C)c1 | -20.9% | -3.0 | -1.1 | 4.2%
CCOc1cc(C2Nc3ccccc3C(=O)N2c2ccccc2OC)ccc1O (centres undefined) | 0.4% | -19.5 | -1.5 | -0.6%
Nc1c2c(nc3sc4c(c13)CCCC4)CCCC2 | -68.0% | 107.1* | 26.0* | -5.1%
CC(=O)N1CCN(C(=O)c2ccc3c(c2)OCO3)CC1 | . | . | . | 2.2%
O=C(COC(=O)c1ccccc1O)Nc1cccc2ccccc12 | . | . | . | 4.9%
Cc1ccc(CNC(=O)C2CCC(=O)N2CCc2ccccc2)cc1 (centres undefined) | 1.2% | 6.2 | -2.3 | 7.1%
COc1ccccc1-c1ccc(Nc2ccc(C(=O)N3CCOCC3)cc2)nn1 | -3.3% | 19.6 | 11.9 | -2.5%
Cc1ccc(-n2c(C)cc(/C=C3\SC(=O)NC3=O)c2C)cc1 | -3.4% | 83.3* | 31.9* | -4.3%
O=C1CC(NNC(=O)c2cccc(F)c2)C(=O)N1 (centres undefined) | 2.2% | 23.9 | 10.8* | 0.8%
Cc1ccc(C(=O)N(C)c2ccc(OCC(=O)N3c4ccc(C)cc4C4CN(C)CCC43)cc2)cc1 (centres undefined) | 10.1% | 50.9 | 36.7* | -0.9%
O=C(O)c1cc(-c2ccc(-c3c(-c4ccc5c(c4)OCO5)noc3-c3ccsc3)cc2)nc2ccccc12 | -2.8% | 60.6* | 35.9* | -2.0%
Nc1cc(=O)[nH]c(SCC(=O)N2CCCC2)n1 | . | . | . | 2.3%

Source: PubChem BioAssay
